Outcome and AC50 data for seven compounds are collected here from PubChem BioAssay (EPA / NIEHS).

“And” between values parts separate entries of the source, which are not always exact repeats. Equal entries are not always repeated. Results filed as inconclusive are left out. The source holds several records for some structures; these can differ, active in one and inactive in another. The source made the active and inactive calls. The calls were made as follows, unless noted: active = hit-call score of the fitted dose curve at least 0.9, where 1 is the maximum; inactive = score below 0.9.

Test [1] deals with human RAR-related Orphan Receptor gamma (RORg), RORC (gene 6097) (UniProt P51449). Nature of the test: ATG_RORg_TRANS: Attagene TRANS-FACTORIAL HepG2 Assay for human RAR-related Orphan Receptor gamma (RORg) (AID 2283011; active = hit-call score of the fitted dose curve at least 0.9, where 1 is the maximum;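 as to AC50: potency for induction of reporter transcripts above DMSO so activators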). The essentials:
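Chimeric RORg-Gal4 transactivation in transfected HepG2; 24 h exposure; RT-PCR/capillary electrophoresis readout of reporter mRNA, DMSO baseline.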

Test [2] concerns the target Retinoic acid receptor RXR-alpha (Homo sapiens) (UniProt P19793). The experiment in a line: ATG_RXRa_TRANS: Attagene TRANS-FACTORIAL HepG2 Assay for human Retinoid X Receptor alpha (RXRa) (AID 2283012; active = hit-call score of the fitted dose curve at least 0.9, where 1 is the maximum). The essentials: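 Transient transfection of human HepG2 with multiple GAL4-UAS reporter constructs; 24 h compound exposure; total RNA isolated, reverse-transcribed, PCR-amplified, 6-FAM labelled, HpaI-cut, resolved by capillary electrophoresis. Positive-direction fit versus DMSO.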

The target in test [3] is human Retinoid X Receptor beta (RXRb), RXRB (gene 6257) (UniProt P28702). Nature of the test: ATG_RXRb_TRANS: Attagene TRANS-FACTORIAL HepG2 Assay for human Retinoid X Receptor beta (RXRb) (AID 2283013; active = hit-call score of the fitted dose curve at least 0.9, where 1 is the maximum). The gist of the method: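 Transfect HepG2 with GAL4-UAS multi-reporter constructs (chimeric NR-Gal4, TRANS format); dose compound 24 h; isolate RNA, RT-PCR, FAM primer extension, HpaI digest; quantify by capillary electrophoresis; positive direction vs DMSO.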

Test [4] deals with human Thyroid Receptor alpha (THRa1), THRA (gene 7067) (UniProt P10827). Nature of the test: ATG_THRa1_TRANS: Attagene TRANS-FACTORIAL HepG2 Assay for human Thyroid Receptor alpha (THRa1) (AID 2283014; active = hit-call score of the fitted dose curve at least 0.9, where 1 is the maximum). The gist of the method:
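Measured here is mRNA from a GAL4-UAS reporter in transfected HepG2 cells carrying a Gal4-fused receptor, 24 h post-dose. DMSO served as negative control and baseline.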

Read-out in test [5]: E-selectin (Homo sapiens) (UniProt P16581)
Nature of the test: BSK_3C_Eselectin: BioMAP Diversity Plus: 3C Assay for Eselectin Biomarker Activity (AID 2283015).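 Also: cell surface E-selectin protein quantified by ELISA 24 h after dosing.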 The following applies: primary human endothelial cells (HUVEC); actives raise or lower the signal. The gist of the method:
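Endpoint derived by bidirectional fitting against DMSO vehicle; signal is ELISA-detected E-selectin from primary HUVEC at 24 h post-dosing, with parallel SRB staining (0.1% SRB, 560 nm) flagging cytotoxicity.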

Read-out in test [6]: Interleukin-1 alpha (IL1a), IL1A (gene 3552)
Nature of the test: BSK_BE3C_IL1a: BioMAP Diversity Plus: BE3C Assay for Interleukin-1 alpha (IL1a) Biomarker Activity (AID 2283016). The following applies: primary human bronchial epithelial cells; actives raise or lower the signal. The gist of the method:
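BE3C primary human bronchial epithelium; cpd 24 h; IL-1a by ELISA; bidirectional fit vs DMSO; parallel SRB (0.1% SRB, 10% TCA fix, 560 nm) for cytotoxicity.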

Read-out in test [7]: Monocyte Chemoattractant Protein-1 (MCP1), CCL2 (gene 6347)
Nature of the test: BSK_4H_MCP1: BioMAP Diversity Plus: 4H Assay for Monocyte Chemoattractant Protein-1 (MCP1) Biomarker Activity (AID 2283018). The following applies: primary human endothelial cells (HUVEC); actives raise or lower the signal. The gist of the method:
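ELISA read-out of MCP-1 from human vascular endothelial primary cells taken at 24 hours after compound exposure. Activity was fitted in both directions relative to DMSO, which served as negative control.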

Read-out in test [8]: Human Leukocyte Antigen - DR isotype (HLADR), HLA-DRA (gene 3122)
The experiment in a line: BSK_3C_HLADR: BioMAP Diversity Plus: 3C Assay for Human Leukocyte Antigen - DR isotype (HLADR) Biomarker Activity (AID 2283019).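 As to Outcome: ELISA of cell-surface HLA-DR on HUVEC 24 h after dosing.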 The following applies: primary human endothelial cells (HUVEC); actives raise or lower the signal. The essentials: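 Compound added to primary HUVEC cultures, 24 h incubation, then HLA-DR determined by ELISA; endpoint derived by bidirectional fitting relative to DMSO negative control.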

Read-out in test [9]: Interleukin-8 (IL8), CXCL8 (gene 3576)
Nature of the test: BSK_3C_IL8: BioMAP Diversity Plus: 3C Assay for Interleukin-8 (IL8) Biomarker Activity (AID 2283020). The following applies: primary human endothelial cells (HUVEC); actives raise or lower the signal. The gist of the method: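 ELISA read-out of IL-8 from human umbilical vein endothelium, measured 24 h after chemical dosing. Activity is expressed relative to DMSO negative control, with both increases and decreases fitted.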

Read-out in test [10]: Monokine induced gamma interferon (MIG), CXCL9 (gene 4283)
Nature of the test: BSK_3C_MIG: BioMAP Diversity Plus: 3C Assay for Monokine induced gamma interferon (MIG) Biomarker Activity (AID 2283021). The following applies: primary human endothelial cells (HUVEC); actives raise or lower the signal. The gist of the method: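 Read-out is ELISA detection of MIG on human umbilical vein endothelial cells, taken 24 h after dosing. Gain or loss of signal was scored relative to DMSO controls using bidirectional curve fitting.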

For test [11], the target named is human Vitamin D Receptor (VDR), VDR (gene 7421) (UniProt P11473). The experiment in a line: ATG_VDR_TRANS: Attagene TRANS-FACTORIAL HepG2 Assay for human Vitamin D Receptor (VDR) (AID 2283022; active = hit-call score of the fitted dose curve at least 0.9, where 1 is the maximum). The essentials: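 Multiplexed TRANS reporter in HepG2; 24 h treatment; reporter mRNA by RT-PCR plus capillary electrophoresis; upregulation scored relative to DMSO.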
The nature of test [12]: BSK_3C_SRB: Viability Assessment in the BioMAP Diversity Plus: 3C Assay (AID 2283023).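 Also: fitted both ways against DMSO so a hit may be signal rise or drop.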 The following applies: primary human endothelial cells (HUVEC). The essentials: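 Overt cytotoxicity is gauged in parallel confluent HUVEC cultures by SRB total-protein staining at the time of biomarker measurement, 24 h after dosing. Gain or loss of signal is fitted versus DMSO.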
Read-out in test [13]: Matrix Metallopeptidase 1 (MMP1), MMP1 (gene 4312)
Nature of the test: BSK_BE3C_MMP1: BioMAP Diversity Plus: BE3C Assay for Matrix Metallopeptidase 1 (MMP1) Biomarker Activity (AID 2283024). The following applies: primary human bronchial epithelial cells; actives raise or lower the signal. The essentials:
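Human bronchial epithelial cells (BE3C system) exposed to compound for 24 h; MMP1 then quantified by ELISA. Activity was fitted in both directions relative to DMSO.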

Test [14] is described as follows: BSK_3C_Vis: BioMAP Diversity Plus: 3C Assay for Morphology Visualization (AID 2283025).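 Also: fitted both ways so gain or loss versus DMSO counts.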 The following applies: primary human endothelial cells (HUVEC). The essentials: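 Chemicals were added to primary human umbilical vein endothelium, cells were incubated 24 h, and morphology was then visualized by light microscopy. Gain or loss of signal was fitted bidirectionally relative to DMSO.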

Read-out in test [15]: Pselectin, SELP (gene 6403)
The experiment in a line: BSK_4H_Pselectin: BioMAP Diversity Plus: 4H Assay for Pselectin Biomarker Activity (AID 2283026). The following applies: primary human endothelial cells (HUVEC); actives raise or lower the signal. The essentials: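 ELISA read-out of P-selectin on human umbilical vein endothelium after 24 h of dosing. Values derive from bidirectional fitting relative to DMSO. Parallel SRB protein staining flagged overt cytotoxicity.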

Test [16] can be described thus: BSK_4H_SRB: Viability Assessment in the BioMAP Diversity Plus: 4H Assay (AID 2283027).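 Also: cells exposed to compound for 24 h before staining.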 The following applies: primary human endothelial cells (HUVEC). The essentials:
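Human umbilical vein endothelial cells were dosed with chemical and, after 24 h, fixed with 10% TCA, stained with 0.1% sulforhodamine B, and read at 560 nm to give total protein as a cytotoxicity measure. Bidirectional fitting relative to DMSO control.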

Test [17] can be described thus: BSK_BE3C_SRB: Viability Assessment in the BioMAP Diversity Plus: BE3C Assay (AID 2283028). The following applies: primary human bronchial epithelial cells. The essentials: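 SRB total-protein staining (0.1%, after TCA fixation) of chemically dosed human bronchial epithelial primary cells at 24 h; DMSO serves as the negative control for bidirectional curve fitting.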

Read-out in test [18]: Thrombomodulin, THBD (gene 7056)
The experiment in a line: BSK_3C_Thrombomodulin: BioMAP Diversity Plus: 3C Assay for Thrombomodulin Biomarker Activity (AID 2283029). The following applies: primary human endothelial cells (HUVEC); actives raise or lower the signal. The essentials:
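Read-out is ELISA of thrombomodulin on human umbilical vein endothelium 24 h after chemical dosing. Gain or loss of signal is scored relative to DMSO. Overt cytotoxicity is checked in parallel cultures by sulforhodamine B staining.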

Read-out in test [19]: Urokinase-type plasminogen activator receptor (uPAR), PLAUR (gene 5329)
Nature of the test: BSK_4H_uPAR: BioMAP Diversity Plus: 4H Assay for Urokinase-type plasminogen activator receptor (uPAR) Biomarker Activity (AID 2283030). The following applies: primary human endothelial cells (HUVEC); actives raise or lower the signal. The gist of the method:
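Endpoint derived via bidirectional curve fitting against DMSO baseline; readout was ELISA detection of uPAR on umbilical vein endothelial cells at 24 h post-treatment, with SRB-stained parallel cultures assessing cytotoxicity.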

Read-out in test [20]: Monocyte Chemoattractant Protein-1 (MCP1), CCL2 (gene 6347)
The experiment in a line: BSK_3C_MCP1: BioMAP Diversity Plus: 3C Assay for Monocyte Chemoattractant Protein-1 (MCP1) Biomarker Activity (AID 2283017). The following applies: primary human endothelial cells (HUVEC); actives raise or lower the signal. The essentials: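 Using human vascular primary endothelium, researchers measured MCP-1 by ELISA 24 h after treatment, with DMSO serving as negative control for bidirectional fitting.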

Chain of human RAR-related Orphan Receptor gamma (RORg), RORC (gene 6097) (P51449 whole entry, looked up, the tested form may be a part): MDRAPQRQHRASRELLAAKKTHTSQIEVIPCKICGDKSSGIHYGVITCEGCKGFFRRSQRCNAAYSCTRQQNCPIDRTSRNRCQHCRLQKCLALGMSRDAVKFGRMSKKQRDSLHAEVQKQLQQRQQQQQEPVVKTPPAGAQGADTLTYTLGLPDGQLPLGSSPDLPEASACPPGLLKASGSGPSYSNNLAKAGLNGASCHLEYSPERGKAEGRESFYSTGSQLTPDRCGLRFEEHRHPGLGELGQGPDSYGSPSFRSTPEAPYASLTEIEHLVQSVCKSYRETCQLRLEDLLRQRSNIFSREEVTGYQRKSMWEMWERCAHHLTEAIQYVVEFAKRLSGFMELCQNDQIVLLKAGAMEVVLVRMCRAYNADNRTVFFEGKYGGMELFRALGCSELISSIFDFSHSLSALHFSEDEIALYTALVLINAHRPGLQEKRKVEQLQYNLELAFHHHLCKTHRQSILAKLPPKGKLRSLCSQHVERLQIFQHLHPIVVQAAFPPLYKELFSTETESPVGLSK
Chain of Retinoic acid receptor RXR-alpha (Homo sapiens) (P19793 whole entry, looked up, the tested form may be a part): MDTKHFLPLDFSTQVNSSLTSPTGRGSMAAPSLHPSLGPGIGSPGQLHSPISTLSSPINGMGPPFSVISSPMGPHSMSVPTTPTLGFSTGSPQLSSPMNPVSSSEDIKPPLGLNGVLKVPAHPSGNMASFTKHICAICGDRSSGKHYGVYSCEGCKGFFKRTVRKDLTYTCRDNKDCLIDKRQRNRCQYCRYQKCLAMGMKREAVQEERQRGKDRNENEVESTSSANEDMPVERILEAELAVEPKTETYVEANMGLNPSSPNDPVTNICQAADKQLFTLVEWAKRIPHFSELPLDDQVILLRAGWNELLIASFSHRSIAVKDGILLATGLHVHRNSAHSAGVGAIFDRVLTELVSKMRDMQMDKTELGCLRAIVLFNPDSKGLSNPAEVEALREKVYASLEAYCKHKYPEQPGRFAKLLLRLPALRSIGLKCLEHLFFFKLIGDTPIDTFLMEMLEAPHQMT
Chain of human Retinoid X Receptor beta (RXRb), RXRB (gene 6257) (P28702 whole entry, looked up, the tested form may be a part): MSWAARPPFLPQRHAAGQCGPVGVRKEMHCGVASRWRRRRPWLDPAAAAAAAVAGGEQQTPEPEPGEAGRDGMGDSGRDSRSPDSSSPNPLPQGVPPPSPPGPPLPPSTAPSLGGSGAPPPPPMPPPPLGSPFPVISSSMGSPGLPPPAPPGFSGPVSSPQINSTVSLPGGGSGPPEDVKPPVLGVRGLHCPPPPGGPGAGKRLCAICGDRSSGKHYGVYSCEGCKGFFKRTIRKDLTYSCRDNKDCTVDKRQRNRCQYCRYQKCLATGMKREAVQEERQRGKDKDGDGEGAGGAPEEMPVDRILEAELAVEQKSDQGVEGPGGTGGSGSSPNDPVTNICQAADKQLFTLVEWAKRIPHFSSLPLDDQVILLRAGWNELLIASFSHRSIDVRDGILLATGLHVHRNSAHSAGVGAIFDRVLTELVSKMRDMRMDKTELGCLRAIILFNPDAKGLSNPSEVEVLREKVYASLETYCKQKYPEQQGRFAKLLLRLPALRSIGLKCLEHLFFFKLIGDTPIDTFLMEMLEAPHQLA
Chain of human Thyroid Receptor alpha (THRa1), THRA (gene 7067) (P10827 whole entry, looked up, the tested form may be a part): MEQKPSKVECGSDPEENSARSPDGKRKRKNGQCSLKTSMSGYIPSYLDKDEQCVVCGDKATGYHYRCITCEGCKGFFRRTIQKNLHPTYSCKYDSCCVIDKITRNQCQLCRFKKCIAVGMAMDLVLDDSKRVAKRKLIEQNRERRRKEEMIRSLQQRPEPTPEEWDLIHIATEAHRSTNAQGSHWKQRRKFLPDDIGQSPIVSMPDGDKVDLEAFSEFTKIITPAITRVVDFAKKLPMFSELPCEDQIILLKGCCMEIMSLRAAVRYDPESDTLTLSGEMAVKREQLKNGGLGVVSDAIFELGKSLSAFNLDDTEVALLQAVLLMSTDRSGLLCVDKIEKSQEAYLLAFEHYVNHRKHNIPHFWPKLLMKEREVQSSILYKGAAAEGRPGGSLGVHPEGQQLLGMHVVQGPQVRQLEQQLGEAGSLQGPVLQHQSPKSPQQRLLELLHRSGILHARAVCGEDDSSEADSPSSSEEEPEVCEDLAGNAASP
Chain of human Vitamin D Receptor (VDR), VDR (gene 7421) (P11473 whole entry, looked up): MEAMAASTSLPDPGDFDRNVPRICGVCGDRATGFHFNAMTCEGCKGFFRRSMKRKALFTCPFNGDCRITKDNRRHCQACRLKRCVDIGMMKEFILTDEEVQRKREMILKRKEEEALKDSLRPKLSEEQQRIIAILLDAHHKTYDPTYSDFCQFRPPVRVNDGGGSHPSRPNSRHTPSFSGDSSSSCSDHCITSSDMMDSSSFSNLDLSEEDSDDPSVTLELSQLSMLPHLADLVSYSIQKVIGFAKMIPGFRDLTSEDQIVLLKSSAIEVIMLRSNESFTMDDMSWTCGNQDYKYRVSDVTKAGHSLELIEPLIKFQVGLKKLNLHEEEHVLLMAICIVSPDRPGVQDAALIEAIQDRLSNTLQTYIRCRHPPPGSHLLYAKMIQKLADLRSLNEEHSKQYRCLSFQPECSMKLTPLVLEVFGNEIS
Chain of E-selectin (Homo sapiens) (P16581 whole entry, looked up): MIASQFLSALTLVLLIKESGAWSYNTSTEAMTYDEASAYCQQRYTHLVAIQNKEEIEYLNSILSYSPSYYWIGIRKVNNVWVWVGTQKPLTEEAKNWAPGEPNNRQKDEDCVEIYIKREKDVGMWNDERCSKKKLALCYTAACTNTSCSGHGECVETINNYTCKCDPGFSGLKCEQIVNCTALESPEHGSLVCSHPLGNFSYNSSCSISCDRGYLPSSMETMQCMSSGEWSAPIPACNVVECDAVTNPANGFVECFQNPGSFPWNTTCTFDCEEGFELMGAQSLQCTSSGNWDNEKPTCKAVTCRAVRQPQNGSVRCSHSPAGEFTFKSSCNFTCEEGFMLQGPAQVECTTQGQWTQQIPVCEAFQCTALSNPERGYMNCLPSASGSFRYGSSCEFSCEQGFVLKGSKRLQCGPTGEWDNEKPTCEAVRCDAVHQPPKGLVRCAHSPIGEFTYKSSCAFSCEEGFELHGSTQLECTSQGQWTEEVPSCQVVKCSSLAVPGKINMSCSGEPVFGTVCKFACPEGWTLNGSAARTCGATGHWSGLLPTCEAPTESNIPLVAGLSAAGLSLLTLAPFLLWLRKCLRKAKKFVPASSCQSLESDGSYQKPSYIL

Regarding `OCC(CO)(CO)CO`, the compound was classed as inactive in test [1], in [2], in test [3], in [4], in test [5] and in test [6]. Moreover, the result in [7], in test [8], in test [9], in test [10], in test [11] and in test [12] was inactive. Also, the outcome in test [13], in [14], in test [15], in test [16], in [17] and in [18] was inactive. In [19], the outcome was inactive.
The term AC50 denotes the concentration giving half of the maximal activity seen. Take `OC(O)(C(F)C(O)(O)C(F)(F)F)C(F)(F)F`: the AC50 was 220 µM (active) and 106 µM (active) in test [1]; 17.6 µM (active) in test [8]; 20.5 µM (active) in test [19]. In addition, the compound was called inactive in [2], in test [3], in test [6], in test [7], in [8] and in test [9]. Further, the result in test [10], in test [11], in test [12], in [13], in test [15] and in test [16] was inactive. For the same compound, the result in [17], in [18] and in test [19] was inactive.
Turning to `FC(F)(F)C(F)(F)C(F)(F)C(F)(F)C(F)(F)C(F)(F)I`, the result in test [1], in test [2], in [3], in test [5], in [6] and in [20] was inactive. In addition, the outcome in [7], in test [8], in test [9], in [10], in test [11] and in test [12] was inactive. The result in test [13], in test [15], in [16], in [17], in test [18] and in test [19] was inactive. In addition, the AC50 in [3] was 91.3 µM (active).
With `Cc1cccc(O)c1C`, the compound was classed as inactive in test [1], in test [2], in test [3], in test [4], in test [5] and in [6]. Also, the outcome in test [20], in test [7], in test [8], in test [9], in test [10] and in test [11] was inactive. Further, the outcome in test [12], in test [13], in [14], in [15], in test [16] and in test [17] was inactive. Further, the outcome in test [18] and in test [19] was inactive.
For `COS(C)(=O)=O`, the call in test [1], in [2], in test [3], in [6], in test [20] and in test [7] was inactive. Also, the result in test [8], in test [9], in test [10], in [11], in test [12] and in test [13] was inactive. In addition, the outcome in [14], in test [15], in test [16], in test [17], in [18] and in test [19] was inactive.
On to `NCC(F)(F)C(F)(F)C(F)(F)C(F)(F)F`, for which the call in test [1], in test [2], in test [3], in test [4], in test [6] and in test [7] was inactive. Also, the result in test [8], in test [9], in test [10], in test [11], in test [12] and in test [13] was inactive. Moreover, the outcome in test [15], in [16], in [17], in [18] and in [19] was inactive. Further, in [18], the AC50 was 5.95 µM (active).
As to `C[Si](C)(C)C(F)(F)C(F)(F)C(F)(F)F`, the compound was classed as inactive in [1], in test [2], in [3], in test [4], in [6] and in test [20]. Further, the result in test [7], in [8], in test [9], in test [10], in test [11] and in test [12] was inactive. Besides, the outcome in [13], in test [15], in [16], in test [17], in [18] and in [19] was inactive.
